Only some compounds are listed: those with a hit (about 2.6% of all), similar ones and a draw of the others.
EBV LMP1 NFkB = inhibitors of Epstein-Barr LMP1-induced NF-kappaB reporter; inhibition, % at 12.5 µM; LMP1-induced NF-kappaB luciferase reporter cells, luminescence; 0.69% of 350,000 active; in the data active means inhibition above about 41%; inconclusive means no clear call, values can overlap the other calls;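 further: 0% = neutral control wells and 100% = reference inhibitor control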
LGR2 antag = Drosophila LGR2 receptor signaling inhibition; HEK293 LGR2, CRE-luciferase, bursicon-stimulated, 4 h; inhibition, % at 9.99 µM; 0.35% of 380,000 active;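 active means drop in luminescence signal, shown as inhibition above about 50% in the replicate tests, limit read from the data, passing the limit was not always enough; inconclusive means probably only some replicates passing the limit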;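 further: agonist challenge used bursicon conditioned medium at about half maximal strength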
HSP90 inh = inhibitors of HSP90 luciferase refolding in rabbit reticulocyte lysate. 0.91% of 290,000 active. inhibition, % at 5.6 µM. luciferase refolding luminescence, 3 h;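 active means inhibition above the screen-wide mean plus 3 SD, computed separately per campaign, cut at about 16% in these data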;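 further: 0% = DMSO wells and 100% = 60 µM geldanamycin wells; inhibitors lower the luminescence because luciferase stays unfolded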
aDG glyco up = increases alpha dystroglycan glycosylation; Pro5-aDG cells, alpha-DG glycosylation AlphaScreen (IIH6); 0% Pro5, 100% B10-LARGE cell signal; activation, % at 10 µM; 0.22% of 360,000 active; AID 624168;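 active means activation of at least 8% versus controls, or a plate z-score of at least 8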;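 further: Pro5 are CHO cells carrying HIG-tagged alpha-DG that lacks glycosylation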
TROY signal inh = TROY signaling inhibition; Q293 LMP1-TROYcd NF-kB luciferase reporter, 4 h; inhibition, % at 10 µM; 0.98% of 360,000 active; AID 1347056;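 active means compounds whose plate-normalised and pattern-corrected inhibition of the luciferase reporter signal at the single screening dose is 50% or more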
TWEAK-Fn14 inh = inhibitors of TWEAK-Fn14 interaction signaling. TWEAK-stimulated Fn14 reporter cells, luciferase luminescence, 8 h. inhibition, % at 10 µM. 2% of 360,000 active; in the data active means inhibition above about 50%
* hit, by the source's call; ? = inconclusive; · = no result given.

SMILES	EBV LMP1 NFkB	LGR2 antag	HSP90 inh	aDG glyco up	TROY signal inh	TWEAK-Fn14 inh
C=C(C(=O)c1ccccc1)C(NC(C)(C)C)c1ccccc1 (stereo not drawn)	90.7*	101.1*	·	-0.5	18.8	96.4*
COc1ccccc1-n1cc([C@@H]2C[C@H]3CN(c4ccccc4)C(=O)[C@]34CCCN24)cn1	60.0*	24.8	3.6	1.3	39.6	80.0*
CC1(C)CC(NC(=O)c2ccc(Cl)cc2)CC(C)(C)N1	-6.9	2.6	-0.4	0.1	6.2	74.5*
O=C(COc1ccc(Cl)cc1Cl)Nc1ccccc1F	-38.3	-38.8	·	-0.1	-7.0	54.6*
CCOc1ccc2nc(SCc3ccc(CC(=O)O)cc3)c(C#N)cc2c1	0.5	12.3	8.7	0.1	76.3*	36.6
COc1ccc(-c2cnc3c(c2)C(=O)N([C@H](C)CO)C[C@H](C)[C@H](CN(C)S(=O)(=O)c2ccc(C#N)cc2)O3)cc1	·	12.4	·	·	·	·
O=C1/C(=C\c2cccnc2)Sc2ccccc21	-9.2	-23.4	4.2	0.0	-7.6	-5.7
COc1ccc2cnn(Cc3ccccc3)c(=O)c2c1OC	2.8	·	0.1	0.4	50.9*	27.8
O=C(Nc1ccccc1C(=O)O)c1cc(S(=O)(=O)N2CCCCCC2)ccc1Cl	-0.7	7.3	-3.6	-0.1	30.7	0.0
CN(C)c1ccc(-c2cc(O)c3ncccc3c2)cc1	0.9	-26.0	·	-0.1	-55.8	-70.8
CCCCOC(=O)c1ccc(NC(=O)Nc2ccc(OC)c(OC)c2)cc1	1.1	·	0.2	0.2	1.3	15.2
CO[C@@H]1CN(C)C(=O)c2cc(NC(=O)C3CC3)ccc2OC[C@H](C)N(Cc2ccccc2)C[C@@H]1C	·	-4.0	·	·	·	·
Cc1cc2cc(CN(Cc3ccco3)S(=O)(=O)c3c(C)ccc4nsnc34)c(=O)[nH]c2cc1C	43.8*	·	-1.8	0.2	-11.4	27.1
COc1ccc(CCn2c(N)c(C(=O)NCc3ccco3)c3nc4ccccc4nc32)cc1	-11.6	-1.3	1.1	0.2	65.5*	61.0*
C[C@@H]1CN([C@@H](C)CO)C(=O)c2cccc(NS(C)(=O)=O)c2O[C@H]1CN(C)Cc1ccc(C(=O)Nc2ccccc2N)cc1	·	-7.2	·	·	·	·
Cc1cccc(-c2ccc([C@@H]3[C@H](CO)N4CCCCN(S(=O)(=O)c5cccs5)C[C@@H]34)cc2)c1	·	16.5	·	·	·	·
CC(OC(=O)C1CCCCC1)c1nc2ccccc2[nH]1 (stereo not drawn)	12.6	3.9	-1.4	0.1	-6.8	58.9*
O=c1cc(-c2ccc(O)c(O)c2)oc2ccc3ccccc3c12	51.8*	-28.6	·	-0.4	78.1*	92.0*
CCC(=O)N1[C@@H](CO)[C@@H](c2ccc(-c3cccnc3)cc2)[C@@H]1CN(CC)C(C)=O	·	-3.5	·	·	·	·
Cc1cc2nc(N3C(=O)CNC3=S)sc2cc1C	1.7	?	3.1	-0.8	62.7*	90.2*
COc1cc(O)c(C(=O)/C=C/c2ccccc2)c(OC)c1	-2.4	2.9	2.7	-0.4	-8.8	73.6*
CCCCNS(=O)(=O)c1ccc2nc(SCC(N)=O)[nH]c2c1	3.1	-2.3	-1.4	0.0	2.8	-6.8
COc1ccccc1-c1c(C#N)c(N)nc2c1CCc1ccccc1-2	-0.5	21.2	3.7	2.7	54.3*	72.9*
O=C(NC(=S)Nc1ccc2ncccc2c1)c1ccccc1	-15.9	-29.5	-2.1	0.0	63.8*	-4.0
C[C@@H]1CN([C@@H](C)CO)C(=O)CCCn2cc(nn2)CO[C@@H]1CN(C)Cc1ccc(Cl)c(Cl)c1	·	9.3	·	·	·	·
SMILES	EBV LMP1 NFkB	LGR2 antag	HSP90 inh	aDG glyco up	TROY signal inh	TWEAK-Fn14 inh
Cc1cccc(S(=O)(=O)N(C)C[C@@H]2OCc3ccccc3-c3ccccc3C(=O)N([C@H](C)CO)C[C@@H]2C)c1	·	-19.8	·	·	·	·
O=C(Nc1cccc(-c2nc3ccccc3s2)c1)c1ccc2c(c1)OCO2	-1.5	10.5	2.5	-0.1	-22.0	15.8
CCCCCc1ccc(OCCOCCn2c[n+](C)c3ccccc32)c(CCCCC)c1	20.1	·	3.6	1.9	51.7*	89.0*
c1coc(CN(Cc2cccs2)Cc2nnnn2C2CCCCC2)c1	-9.3	·	-2.9	-0.1	10.4	51.1*
C[C@@H]1CN([C@@H](C)CO)C(=O)c2cccc(NC(=O)Nc3ccc(F)cc3)c2O[C@@H]1CN(C)C(=O)Nc1ccc(F)cc1	·	2.7	·	·	·	·
Cc1ccc(-c2ccc3c(c2)O[C@@H](CN(C)Cc2ccncc2)[C@H](C)CN([C@H](C)CO)S3(=O)=O)cc1	·	1.5	·	·	·	·
CCCNC(=O)c1nnsc1S(=O)(=O)c1ccc(Cl)cc1	?	96.2*	-3.2	-0.7	73.0*	70.1*

High-throughput results (PubChem BioAssay)
